Tau fibril FP = tau fibrillization inhibition (FP); actives 0.39% (n = 280,000); P10636; Potency, µM (highest dose often 57.7 µM), usual class: inhibitors; K18 P301L tau heparin fibrillization, Alexa594 FP, 6 h; AID 1468; also: nearly all actives have a fitted effect of over 55% in size
Target sequence (P10636 561-689 P618L limits assumed): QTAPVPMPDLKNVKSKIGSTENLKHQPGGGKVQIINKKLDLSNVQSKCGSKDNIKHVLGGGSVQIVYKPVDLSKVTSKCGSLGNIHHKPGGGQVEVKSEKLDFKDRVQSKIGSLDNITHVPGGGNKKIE
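Steps: dispense K18 P301L tau (15 uM plus 0.24 uM Alexa 594 tracer, final) in pH 7 sodium acetate; add compound; add heparin (20 uM final); incubate 6 hr, 37 C; add ThT (30 uM final); after 1 hr ambient, read FP.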
Tau fibril ThT = tau fibrillization inhibition (ThT binding); Potency, µM (series often up to 57.4 µM), hits mostly inhibitors; recombinant tau K18 P301L, heparin-induced fibrillization, ThT fluorescence; P10636; actives 2.1% (n = 270,000); also: nearly all actives have a fitted effect of over 55% in size
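Aggregation was driven by heparin (20 uM final) acting on recombinant tau […] bearing P301L in 100 mM sodium acetate pH 7; fibrils were detected with Thioflavin T.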
VP16 counter = counter-screen for ROR gamma inhibitors: Gal4-VP16 reporter | Drosophila S2 Gal4-VP16 UAS-luciferase, luminescence, 20 h | Potency, µM (doses to about 53.6 µM), most hits filed as inhibitors | actives 3.5% (n = 310,000) | AID 2546;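 also: Gal4-VP16 expression switched on by copper sulfate through the metallothionein promoter; nearly all actives have a fitted effect of over 50% in size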
Tau fluor counter = counter-screen for tau fibril formation inhibitors | tau K18 P301L (four-repeat tau fragment) Alexa594 fluorescence, heparin fibrillization | Potency, µM (highest dose often 57.7 µM) | actives 0.93% (n = 280,000); also: nearly all actives have a fitted effect of over 55% in size
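Human K18 P301L tau (15 uM unlabeled plus 0.24 uM Alexa 594-labeled, final) in 100 mM sodium acetate pH 7 was mixed with compound and 20 uM heparin and incubated 6 hr at 37 C.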
RORgamma inh = inhibitors of mouse ROR gamma transcriptional activity; P51450; Drosophila S2 Gal4-RORgamma UAS-luciferase reporter, 20 h; Potency, µM (top dose mostly 53.6 µM), most hits filed as inhibitors; actives 5.4% (n = 310,000); AID 2551; also: nearly all actives have a fitted effect of over 60% in size
Target sequence (P51450 whole entry, looked up, the tested form may be a part): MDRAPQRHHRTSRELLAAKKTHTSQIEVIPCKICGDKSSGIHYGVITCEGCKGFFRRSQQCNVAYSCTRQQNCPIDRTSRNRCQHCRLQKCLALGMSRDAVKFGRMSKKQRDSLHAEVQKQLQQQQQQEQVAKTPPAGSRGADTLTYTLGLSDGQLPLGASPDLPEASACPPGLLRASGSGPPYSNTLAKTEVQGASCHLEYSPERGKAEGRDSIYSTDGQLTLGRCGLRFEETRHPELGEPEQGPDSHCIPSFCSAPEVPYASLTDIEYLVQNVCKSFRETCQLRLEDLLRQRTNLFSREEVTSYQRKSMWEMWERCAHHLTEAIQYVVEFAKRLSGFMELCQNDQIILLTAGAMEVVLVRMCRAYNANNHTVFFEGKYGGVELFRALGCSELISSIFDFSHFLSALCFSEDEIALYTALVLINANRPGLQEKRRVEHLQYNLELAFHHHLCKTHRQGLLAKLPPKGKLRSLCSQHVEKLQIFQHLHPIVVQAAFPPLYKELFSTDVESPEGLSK
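Stable Schneider cell line, Gal4 DNA-binding domain fused to ROR gamma, UAS-luciferase. Cmpd 1 hr RT → CuSO4 700 uM final → 20 hr RT → luciferase reagent 10 min → luminescence.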
Hits are given with their value; – = inactive; ? = inconclusive; · = no result shown; ! = not confirmed by another sample; [ ] = another dose, or the depositor's remark. Sampled rows, rich in hits. Any-hit rate of the full collection: about 7.3%. Calls follow the shape of the dose curve; as a rule, active = well fitted curve in the direction sought with a large enough effect; inconclusive = small, poorly fitted or top-dose-only effect, or another doubt; inactive = no such curve, though single readings can be large; an effect the other way counts as inactive or inconclusive.

SMILES | Tau fibril FP | Tau fibril ThT | VP16 counter | Tau fluor counter | RORgamma inh
O=C(CCN1CCc2ccccc2C(c2ccccc2)C1)c1ccc2c(c1)OCCO2 (configuration not stated) | ? | – | 3.5µM | – | 4.5µM
Cc1ccc(C)n1-c1c(C(=O)NCC(C)c2ccccc2)sc2ncccc12 (configuration not stated) | – | ? | · | – | ·
COc1ccccc1C(=O)NC(=O)Nc1c(C)cc(C)cc1C | · | · | – | · | –
COc1cccc2sc(NC(=O)c3ccc(S(=O)(=O)N4CCC(C)CC4)cc3)nc12 | ? | – | · | – | ·
CCSc1nnc(NC(=O)C(C(F)(F)F)C(F)(F)F)s1 | ? | 22.4µM | – | – | –
Cc1c(-c2cc(Br)ccc2O)nc2cc3c(cc2c1C)OCO3 | · | · | – | · | –
S=C(NCc1ccco1)Nc1ccc(Cl)cn1 | · | · | 2.8µM | · | 2.5µM
CCc1nnc(NC(=O)CSc2nccn2-c2cc(C)cc(C)c2)s1 | – | – | ? | – | 17.8µM
C/C(=N/NC(N)=S)c1ccccc1[N+](=O)[O-] | – | – | ? | – | 7.1µM
CC(C)(C)c1ccc(C(=O)O/N=C(\N)c2ccccn2)cc1 | · | · | 5µM | · | 0.16µM
Cc1cc(C)n(-c2nc(SCC(=O)O)c3c4c(sc3n2)COC(C)(C)C4)n1 | – | – | ? | – | 7.1µM
c1ccc(CNc2ncnc3sccc23)cc1 | · | · | 18µM | · | –
Cc1cc(Cl)ccc1OCC(=O)NNC(=O)c1cnccn1 | – | – | ? | – | 7.1µM
Cc1ccc(Nc2nnc(SC/C(O)=C(\C#N)c3nc4ccccc4[nH]3)s2)c(C)c1 | – | ? | ? | ? | ?
O=C(NC1CCN(Cc2ccccc2)CC1)c1ccc(Cn2c(=S)[nH]c3ccc(N4CCOCC4)cc3c2=O)cc1 | – | ? | – | ? | –
COc1cccc(NC(=S)NCCC(c2ccccc2)c2ccccc2)c1 | ? | – | 22µM | ? | ?
C=CCn1c(-c2cc(OC)cc(OC)c2)n[nH]c1=S | – | – | ? | – | ?
O=C1NC[C@@H](Cc2ccc(O)cc2)N(CCc2cccc3ccccc23)C1=O | – | – | – | – | –
COCCCNC(=O)c1ccc(Cn2c(=O)c3ccccc3n(CC(=O)NCCc3ccc(OC)c(OC)c3)c2=O)cc1 | – | – | – | – | –
CCOC(=O)c1cc(-c2ccccc2)sc1NC(=S)Nc1cc(C)ccn1 | ? | – | 2.2µM | – | 1µM
COc1cc(/C=N/NC(=S)Nc2cccnc2)cc(OC)c1OC | – | – | – | – | –
CCOC(=O)c1c(NC(=S)N2CCCCC2)sc2c1CCN(C(=O)OCC)C2 | – | ? | – | – | –
CCOC(=O)NNc1ccc2nonc2c1[N+](=O)[O-] | ? | 12.6µM | ? | – | –
O=C1C=C(Nc2ccccc2O)c2ccccc2C1=O | – | ? | 10µM | ? | ?
Cc1ccc(S(=O)(=O)N2CCN(Cc3ccco3)CC2)c(C)c1 | · | · | – | · | –
SMILES | Tau fibril FP | Tau fibril ThT | VP16 counter | Tau fluor counter | RORgamma inh
CC(=O)c1cccc(NC(=S)NNC(=O)c2ccc(C)c([N+](=O)[O-])c2)c1 | – | ? | – | ? | –
O=C(CCC(=O)OCC(=O)c1ccc(Cl)cc1Cl)Nc1cccc2cccnc12 | – | – | – | – | –
Cc1ccc(-c2nc(C(Cl)Cl)c3ccccc3n2)cc1 | – | · | 8.9µM | – | ?
Cc1cc2ccccc2n1-c1ccc(C(=O)N2CCC(C(=O)NCc3ccccc3Cl)CC2)s1 | – | – | · | – | ·
Cc1ccc(NC(=O)CSc2nnc(N)s2)c(C)c1 | – | – | · | – | ·
CC1=NN(c2ccccc2)C(=O)/C1=C/c1ccc[nH]1 | – | 13µM | – | – | –
COc1ccc(CNS(=O)(=O)c2ccc3c(c2)CCN3C(=O)C2CC2)cc1 | ? | – | 16µM | – | –
CCCC(=O)N1CCN(c2ccc(NC(=O)c3ccc(Br)o3)cc2)CC1 | – | ? | – | – | –
O=C(CCn1cnc(-c2ccccc2)c1-c1ccccc1)N/N=C/c1ccccc1O | – | – | 2.8µM | ? | ?
COc1cccc2[nH]c3c(N4CCN(Cc5ccc6c(c5)OCO6)CC4)ncnc3c12 | ? | – | – | – | –
COc1ccccc1-c1ccc2ncnc(NCCN3CCOCC3)c2c1 | · | · | – | · | –
Cc1ccc(/C=C2\CC(C)CC3=C2NC(=S)NC3c2ccc(C)cc2)cc1 (configuration not stated) | – | ? | ? | – | 3.2µM
CC1(C)C=Cc2c(cc3occ(-c4ccc5c(c4)OCO5)c(=O)c3c2O)O1 | ? | ? | – | – | –
c1ccc(SCc2nc(-c3ccncc3)n[nH]2)nc1 | – | – | – | – | –
Cc1ccc2oc(/N=C(\N)NC(=O)C3CC3)nc2c1 | – | ? | ? | – | 7.1µM
CC1(C)CC(=O)C2=C(C1)NC1=C(C(=O)c3ccccc31)C2c1ccc(Cl)cc1 (configuration not stated) | – | ? | – | ? | ?
COc1cccc(C(=O)CSc2nccn2C)c1 | · | · | ? | · | 10µM
COc1cccc(C2CC(c3cccs3)=NN2C(=S)Nc2ccccc2)c1OC (configuration not stated) | – | – | – | – | 8.9µM
O=C(CSc1n[nH]c(-c2ccc(F)cc2)n1)N1CCN(c2ccc(F)cc2)CC1 | – | ? | · | – | ·
CN(CCc1cn[nH]c1)Cc1nc(C(c2ccccc2)c2ccccc2)no1 | – | – | ? | – | 10µM
Cc1nc2ccc(S(=O)(=O)CCC(=O)Nc3ccc(F)cc3C)cc2s1 | – | – | · | – | ·
COc1ccc(C2=NS(=O)(=O)N(C)C(C(=O)Nc3ccc(C(C)=O)cc3)=C2)cc1OC | · | · | 16µM | · | –
COc1ccc2nc(N/C(N)=N/C(=S)Nc3cccc(C)c3)nc(C)c2c1 | – | ? | 4.47µM | – | 3.55µM
CCN(CC)CCNC(=O)c1ccc(NC(=O)c2cn(-c3ccccc3)nc2-c2cccs2)cc1 | 10µM | – | – | ? | –
O=C1/C(=C/c2cccs2)COc2ccccc21 | – | ? | – | – | ?
SMILES | Tau fibril FP | Tau fibril ThT | VP16 counter | Tau fluor counter | RORgamma inh
COc1ccccc1C1OC(=O)CC1C(=O)OC[C@@H]1CCCN2CCCCC12 (some centres not stated) | – | – | – | – | –
CC1CN(C(=O)N2c3ccccc3Sc3ccccc32)CC(C)O1 (configuration not stated) | – | – | 3.55µM | – | –
CCOC(=O)N=Nc1c2ccccc2c2nc3no[nH]c3nc12 | ? | ? | 4µM | – | 0.35µM
O=C(NCCOCCOCCNC(=O)c1cccnc1)c1cccnc1 | – | – | – | – | –[10 µM]
O=C(/C=C/c1ccco1)Nc1nc(-c2ccc(F)c(F)c2)cs1 | – | – | – | – | –
CCC1CCCCN1c1cc(C)nc2cc(-c3cccc(C)c3)nn12 (configuration not stated) | – | ? | – | – | 10µM
Cc1ccc(O)c(-c2cc(-c3ccc(F)cc3)no2)c1 | · | · | – | · | –
Nc1cc(-c2cccc(F)c2)nn1S(=O)(=O)c1cccc2nsnc12 | – | – | – | – | ?
Cc1ccc(C2CCN(C(=O)c3cnn(-c4ccc(C)c(C)c4)c3C3CCN(C(=O)OC(C)(C)C)CC3)C2)cc1 (configuration not stated) | – | – | · | – | ·

High-throughput results: PubChem, National Center for Advancing Translational Sciences (NCATS)
